SENP8 block-1 = SENP8 protease inhibition. inhibition, % at 10 µM. purified SENP8, Z-RLRGG-aminoluciferin cleavage, luminescence. actives 1.2% (n = 330,000); in the data active means inhibition above about 50%
C8 TRAIL sens = sensitizes caspase-8 expressing cells to TRAIL. AID 624354. NB7+C8 cells + TRAIL, ATPlite viability luminescence. actives 1% (n = 360,000). inhibition (viability loss, TRAIL sensitization), % at 10 µM;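 active means compounds causing at least 50% loss of cell viability in the single-dose screen, relative to plate controls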
PPC-1+TRAIL kill = PPC-1 cancer cell killing with TRAIL present | actives 0.41% (n = 220,000) | PPC-1 cells + TRAIL, ATPLite viability luminescence | cell killing (% activity), % at 4 µM or 5 µM;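 active means cell killing above 50% in the first pass at 4 µM, then a duplicate retest at 5 µM averaging 50% or more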;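 further: plate controls were cells with TRAIL plus DMSO for no effect and medium-only wells lacking cells for full effect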
SENP8 block-2 = SENP8 (human) protease inhibition | Q96LD8 | recombinant SENP8, Nedd8 substrate fluorescence | inhibition, % at 20 µM | actives 0.64% (n = 360,000) | AID 602440; in the data active means inhibition mostly above about 40%, no sharp cut-off; inactive means mostly below about 27%
SENP6 block = inhibitors of human SENP6 protease. Q9GZR1. Recombinant SENP6 catalytic domain, aminoluciferin luminescence. inhibition, % at 10 µM. actives 1.8% (n = 330,000). AID 2599;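 active means inhibition above about 50% at the single tested dose, limit read from the data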;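 further: plate controls were DMSO wells with enzyme for no effect and DMSO wells lacking enzyme for full effect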
Target sequence (Q9GZR1 628-1112 limits assumed): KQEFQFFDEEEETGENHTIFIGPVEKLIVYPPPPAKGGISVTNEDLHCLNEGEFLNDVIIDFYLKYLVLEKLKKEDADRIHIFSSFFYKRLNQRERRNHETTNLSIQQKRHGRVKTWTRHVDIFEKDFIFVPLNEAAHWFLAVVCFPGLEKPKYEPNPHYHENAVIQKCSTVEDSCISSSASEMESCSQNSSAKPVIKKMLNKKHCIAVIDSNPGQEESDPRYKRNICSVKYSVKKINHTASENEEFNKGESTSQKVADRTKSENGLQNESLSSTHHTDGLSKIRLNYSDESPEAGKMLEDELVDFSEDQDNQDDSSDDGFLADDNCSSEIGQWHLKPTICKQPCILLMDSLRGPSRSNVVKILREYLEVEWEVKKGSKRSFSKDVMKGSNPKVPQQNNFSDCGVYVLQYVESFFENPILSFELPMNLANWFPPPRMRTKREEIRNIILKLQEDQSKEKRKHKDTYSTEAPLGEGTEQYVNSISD
SENP7 inh = SENP7 protease inhibition; Q9BQF6; recombinant SENP7, Z-RLRGG-aminoluciferin luminescence, 40 min; inhibition, % at 5 µM; actives 1.5% (n = 330,000);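 active means inhibition above about 50% at the single test dose, limit read from the data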;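 further: plate controls were DMSO with enzyme for no effect and no enzyme buffer wells for full effect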
SENP8 conf = SENP8 (human) inhibition, single concentration confirmation; shares compounds with SENP8 block-2; purified SENP8, Nedd8-AMC/pro-Nedd8 cleavage fluorescence, 30 min; inhibition, % at 25 µM; actives 15% (n = 1,400); AID 624319; in the data active means inhibition mostly above about 39%, no sharp cut-off; inactive means mostly below about 34%
* marks the source's active call; other numbers are inactive results; x = no result given. Shown are actives, neighbours in structure and some others; about 3% of the full set was active somewhere.

SMILES | SENP8 block-1 | C8 TRAIL sens | PPC-1+TRAIL kill | SENP8 block-2 | SENP6 block | SENP7 inh | SENP8 conf
COc1cc(/C=N/N2CCOCC2)ccc1OCc1ccc(Cl)cc1 | 4 | -4 | 13 | 42* | 23 | 6 | 8
Cc1nn(-c2ccc(F)cc2)c(Cl)c1C(=O)OC(C)C(=O)N(C)C1CCCCC1 (centres undefined) | -2 | 2 | x | 8 | -1 | 1 | x
C/C(=N\Nc1ccc(S(=O)(=O)Nc2ccccc2)cc1[N+](=O)[O-])c1ccc(N2CCOCC2)cc1 | 8 | 18 | -1 | 44* | 0 | 7 | 15
OCCN1CCN(C(=S)c2ccc(Cl)c(Cl)c2)CC1 | 5 | 6 | 22 | 42* | 26 | 4 | 34*
O=C(O/N=C1\CCCc2ccccc21)C1CC1 | 0 | -5 | 0 | 21 | 8 | 2 | x
O=C(NCc1ccc2c(c1)OCO2)c1ccc(CN2CCc3ccccc3C2)cc1 | 0 | -2 | 20 | 42* | -17 | 5 | 13
O=C(CCS(=O)(=O)Cc1ccccc1F)N1CCc2ccccc2C1 | 4 | 8 | 13 | 67* | 5 | 0 | 75*
COc1ccc(-c2nc(-c3ccccc3OC)no2)cc1OC | 7 | 6 | 2 | 40* | 33 | 9 | 29
COc1ccc(NC(=O)CN(C)C(=O)CSCC(=O)Nc2ccc(C)cc2)cc1 | -14 | 23 | x | 53* | -8 | -19 | 8
COc1cc2c(C(=O)N(C)c3ccc(F)cc3)cn(C)c(=O)c2cc1OC | 1 | -17 | x | 10 | 5 | -3 | x
Cc1c(Cl)c(C(=O)NNC(=S)NCc2ccco2)nn1C | -10 | 2 | 8 | 40* | -12 | -7 | 14
Cc1noc(C)c1S(=O)(=O)N1CCC(C(=O)NCCN2CCC(C)CC2)CC1 | -1 | -5 | 3 | 41* | -15 | -2 | 12
CCOC(=O)N1CCN(C(=O)c2cc3c(s2)-c2ccccc2OC3)CC1 | -1 | -9 | -1 | -437 | -13 | -1 | x
COc1ccc(/C=C/C(=O)Nc2ccc(N3CCOCC3)cc2)cc1 | x | -7 | 6 | 26 | x | x | x
CCO[C@H]1OC(C(=O)N2CCCCCCC2)=C[C@@H](C)[C@@H]1CCCO | -4 | -14 | -4 | 13 | -4 | 0 | x
C=C(C)CNC(=S)N/N=C1\CCCCc2ccccc21 | 6 | 3 | -2 | 12 | 23 | -3 | x
CCOC(=O)c1ccc(NC(=O)c2ccc(CN3CCc4ccccc4C3)cc2)cc1 | 3 | 26 | x | 34 | 17 | 9 | x
O=C(c1cc([N+](=O)[O-])cc([N+](=O)[O-])c1)N1CCN(Cc2ccc3c(c2)OCO3)CC1 | 6 | 1 | -20 | 50* | 28 | 2 | 20
Cc1cc(C)n(C(CC(=O)N2CCc3ccccc3C2)C(=O)O)n1 (centres undefined) | 0 | -2 | -2 | 44* | -9 | 2 | 10
Cc1cc(-c2csc(N)n2)c(C)n1C | 6 | 1 | -6 | 43* | 0 | 9 | 16
c1cncc(-c2nnc(-c3cccs3)o2)c1 | -7 | 2 | 2 | -133 | 8 | 0 | x
O=[N+]([O-])c1ccc(N2CCOCC2)cc1NCc1ccccc1 | 3 | 0 | 16 | 42* | 14 | 3 | 9
C#CCNC(=O)C1=C[C@@H](C)[C@H](CCCO)[C@@H](OCC)O1 | -15 | -6 | x | 6 | -19 | 5 | x
COc1cccc(N2C(=O)C(CC(=O)Nc3ccc(F)cc3)N(C3CCCCC3)C2=O)c1 (centres undefined) | 8 | 2 | 5 | 46* | -1 | -2 | 5
O=C1c2ccc3c4c(ccc(c24)C(=O)N1c1cccc(O)c1)CC3 | -2 | 1 | 4 | -155 | 17 | 1 | x
SMILES | SENP8 block-1 | C8 TRAIL sens | PPC-1+TRAIL kill | SENP8 block-2 | SENP6 block | SENP7 inh | SENP8 conf
CNc1cncc(-c2ccc(OC)cc2OC)n1 | x | -22 | x | -498 | x | x | x
CS(=O)(=O)Oc1ccc(Br)c2cccnc12 | -9 | 6 | -8 | 22 | -19 | -6 | x
CCOC(=O)C1CCN(S(=O)(=O)c2ccc(-c3cc(C(F)(F)F)n(C)n3)s2)CC1 | -2 | 10 | -1 | 52* | -9 | -1 | 35
Cc1cccc(OCC(=O)Nc2ccc3nc(C)sc3c2)c1 | -15 | 5 | 19 | 2 | -15 | -6 | x
CC1CCCN(c2ccc(C(=O)Nc3ccc4c(c3)OCO4)cc2[N+](=O)[O-])C1 (centres undefined) | -1 | 18 | 17 | 43* | -5 | 7 | 22
Cc1ccccc1C(=O)N1CCN(c2ccc([N+](=O)[O-])c(NCc3ccco3)c2)CC1 | -3 | 7 | 15 | 53* | -10 | -7 | 26
CCOC(=O)c1c(C)nc2c(c1-c1cc(OC)ccc1OC)C(=O)CC(C)(C)C2 | -12 | 9 | 2 | 44* | -16 | 4 | 14
CC(C)C(c1nnnn1Cc1cccs1)N1CCN(C(=O)c2ccco2)CC1 (centres undefined) | 0 | -7 | x | 11 | 1 | 5 | x
CC1(C)OC2OC3C(CNCCO)OC(c4ccccc4)OC3C2O1 (centres undefined) | x | -11 | x | 13 | x | x | x
CN1C2C=C3C(C#N)=C(N)C(C#N)(C#N)[C@H](c4c(F)cccc4F)[C@H]3C1CC2 (some centres undefined) | -9 | 0 | -26 | -98 | -8 | 1 | x
CC(C)N(CCNC(=O)C1CCCN(c2ncnc3c2nc2n3CCCCC2)C1)Cc1ccccc1 (centres undefined) | 7 | -16 | x | 17 | 15 | -1 | x
CCC(C)Nc1nc(N)c([N+](=O)[O-])c(Nc2cc(OC)ccc2OC)n1 (centres undefined) | 11 | -5 | -14 | 45* | 3 | 9 | 31
O=C(CCCCCNC(=O)N1CCn2c1nc1ccccc12)N[C@H](C(=O)O)c1ccccc1 | 2 | -1 | x | 52* | 2 | 3 | 20
c1ccc(COc2ccccc2CNC23CC4CC(CC(C4)C2)C3)cc1 | -6 | 0 | 44 | 10 | -11 | -10 | x
CN(C)c1ccc(NC(=O)CN2CCC(N3CCCCC3)CC2)cc1 | 4 | 0 | 8 | 42* | -2 | 1 | -12
CCN(CC)S(=O)(=O)c1ccc(/C=C/C(=O)Nc2ccc(N3CCOCC3)cc2)cc1 | -8 | 12 | -9 | 42* | -4 | -2 | 23
Cc1[nH]c2ccccc2c1/C=C/c1cc[n+](C)cc1 | x | 6 | 12 | 44* | x | x | 32
NS(=O)(=O)c1ccc(N/N=C2/CCCCC2C2CCCCC2)c([N+](=O)[O-])c1 (centres undefined) | -9 | 10 | 11 | 33 | -26 | 3 | x
CS(=O)(=O)N(CC(=O)NCC1CCCO1)c1ccc(F)c(Cl)c1 (centres undefined) | -6 | -2 | 3 | 51* | -9 | -12 | 7
COc1ccc2nc(C(c3ccc(C)cc3)n3c(-c4ccccc4Br)nc4ccccc43)[nH]c2c1 (centres undefined) | x | 19 | x | -354 | x | x | x
COC(=O)c1ccc(NC(=O)Nc2ccc(OC)cc2)cc1 | -16 | 0 | 9 | 7 | -21 | -11 | x

Source: PubChem
